Assay results: PubChem BioAssay (NCI)
About 83,000 compounds went through this panel and 20% of them were active in at least one assay; those are over-represented in the sample as a whole.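 Values shown are percent growth following 48 h exposure of cells in 96-well plates to a single concentration of compound; below 10 was considered active.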 Values without a mark were called inactive. Active and inactive are the calls of the source.

System: OVCAR-8 ovarian
Assay: NCI-60 one-dose screen, 48 h (100 = growth as untreated, 0 = no growth, -100 = all killed)
Conditions: 10 µM

Row | SMILES | growth
1 | O=C1Nc2ccc(Cl)cc2/C1=C/c1cccc(OCc2ccccc2)c1 | 14.6%
2 | CN(C)c1ccc(/C=C/C(=O)c2ccc(NC(=O)CN3C(=O)NC(C)(c4ccccc4)C3=O)cc2)cc1 (centres undefined) | 67.1%
3 | CN1CCN(Cc2ccc(C(=O)Nc3cccc(Nc4ccc5cc(O)ccc5n4)c3)cc2C(F)(F)F)CC1 | 4.28% (active)
4 | Nc1nnc(-c2c[nH]c3ccc(F)cc23)c(-c2c[nH]c3ncccc23)n1 | 46.7%
5 | C/C(=C\CC/C=C(\C)CC/C=C(\C)CC[C@@H](O)C(C)(C)O)CC/C=C(\C)CC[C@@H](O)C(C)(C)O | 47.6%
6 | Cc1ccc(-c2ccc(SCC(=O)Nc3ccc(Cl)c(C(F)(F)F)c3)nn2)cc1 | 1.56% (active)
7 | CN1CCN(c2ccc(Nc3nc(NCCCNC(=O)c4ccc(F)cc4)c4sccc4n3)cc2)CC1 | 47.5%
8 | C#Cc1ccc(S(=O)(=O)Nc2cccc(-c3csc(NC(C)=O)n3)c2)cc1 | 85.5%

System: OVCAR-5 ovarian
Assay: as above
Conditions: 10 µM

Row | SMILES | growth
9 | CCOc1ccc(Nc2nc3ccccc3nc2Nc2ccc(OCC)cc2)cc1 | 107%
10 | O=c1cc(-c2ccccc2)oc2cc(OCCCCNCc3ccccc3)cc(O)c12 | 92.1%
11 | Cc1ccc(C(C)C)cc1NC(=O)c1ccccc1N(C)C | 86.6%
12 | O=C(c1ccc(Cl)cc1)C1[C@H](c2ccccc2Br)[C@@H](c2ccccc2)NC12C(=O)Nc1ccccc12 (some centres undefined) | 4.22% (active)
13 | [2H]C([2H])([2H])Oc1ccc2ncc(C#Cc3cncc(C(=O)Nc4ccc(CN5CCN(C)CC5)c(C(F)(F)F)c4)c3)n2n1 | -92.9% (active)
14 | O=C1Nc2cc(Cl)ccc2/C1=C/c1ccc(OCc2ccc(Br)cc2F)cc1 | 25.2%
15 | CN1CCN(c2ccc(Nc3nc(NCCCNC(=O)c4ccccc4)c4sccc4n3)cc2)CC1 | 88.4%
16 | C=C1CC[C@H](C(=C)C)[C@H]2C=C(C)C(=O)C3=C(C(=O)[C@@](C)(O)C3)[C@H]12 | -87.2% (active)
17 | COc1ccc(N(C)c2cc(C#N)nc3ccccc23)cc1N | 34.6%
18 | COc1ccc(C(C)=C(c2ccc(OCCCN(C)C)cc2)c2ccc(OCCCN(C)C)cc2)cc1 | -100% (active)
19 | CC1(c2ccccc2)NC(=O)N(CC(=O)Nc2ccc(C(=O)/C=C/c3ccc(Cl)cc3)cc2)C1=O (centres undefined) | 34.5%
20 | NC(=Nc1ccc(OCCCCCCCCn2ccnn2)cc1)c1ccccc1 | 24.9%
21 | COC[C@@H](CC(C)C)N=C1N/C(=C\c2ccc3ncsc3c2)C(=O)N1C | -6.76% (active)
22 | O=C(CSc1ccc(-c2ccc(Cl)cc2)nn1)Nc1ccc(Cl)c(C(F)(F)F)c1 | 79.6%
23 | Cc1cc(C)cc(Oc2cccc(-c3c(C)nnn3C3CCN(CCN(C)C)CC3)n2)c1 | 58%
24 | CC(=O)NCC1=C(C)C=C2C(=O)[C@](C)(O)C3(CC3)C(C)=C21 | -28.8% (active)
25 | O=C(Nc1ccc(OCC(=O)c2ccccc2)cc1)Nc1ccc(Cl)c(C(F)(F)F)c1 | 35.8%
26 | CCOC(=O)c1c(CSc2ccccc2)n(C)c2cc(CN(C)C)c(O)c(CN(C)C)c12 | 63.4%
27 | Cc1ccc(-c2cc(-c3cc4ccccc4nc3Cl)[nH]c(=O)n2)cc1 | -8.44% (active)
28 | O=C(CS(=O)(=O)c1oc(-c2ccc(Cl)cc2)nc1S(=O)(=O)c1ccc(Cl)cc1)N1CCOCC1 | 38.3%
29 | O=C1Nc2ccc(Cl)cc2/C1=C/c1cccc(OCc2ccccc2)c1 | 69.2%
30 | CN(C)c1ccc(/C=C/C(=O)c2ccc(NC(=O)CN3C(=O)NC(C)(c4ccccc4)C3=O)cc2)cc1 (centres undefined) | 86%
31 | COc1cccc(C(N)=Nc2ccc(OCCCCCCn3cncn3)cc2)c1 | 28.2%
32 | CN1CCN(Cc2ccc(C(=O)Nc3cccc(Nc4ccc5cc(O)ccc5n4)c3)cc2C(F)(F)F)CC1 | -25% (active)
33 | Nc1nnc(-c2c[nH]c3ccc(F)cc23)c(-c2c[nH]c3ncccc23)n1 | 78.8%
34 | C/C(=C\CC/C=C(\C)CC/C=C(\C)CC[C@@H](O)C(C)(C)O)CC/C=C(\C)CC[C@@H](O)C(C)(C)O | 56.1%
35 | Cc1ccc(-c2ccc(SCC(=O)Nc3ccc(Cl)c(C(F)(F)F)c3)nn2)cc1 | 39.1%
36 | CN1CCN(c2ccc(Nc3nc(NCCCNC(=O)c4ccc(F)cc4)c4sccc4n3)cc2)CC1 | 78.2%
37 | C#Cc1ccc(S(=O)(=O)Nc2cccc(-c3csc(NC(C)=O)n3)c2)cc1 | 101%

System: OVCAR-4 ovarian
Assay: as above
Conditions: 10 µM

Row | SMILES | growth
38 | CCOc1ccc(Nc2nc3ccccc3nc2Nc2ccc(OCC)cc2)cc1 | 52.7%
39 | O=c1cc(-c2ccccc2)oc2cc(OCCCCNCc3ccccc3)cc(O)c12 | 34.7%
40 | Cc1ccc(C(C)C)cc1NC(=O)c1ccccc1N(C)C | 90%
41 | CCCCSc1nc(Nc2ccc(/C(C)=N/NC(N)=S)cc2)c(C#N)c(-c2ccc(F)cc2)n1 | 16.3%
42 | O=C(c1ccc(Cl)cc1)C1[C@H](c2ccccc2Br)[C@@H](c2ccccc2)NC12C(=O)Nc1ccccc12 (some centres undefined) | 25.9%
43 | CC(=O)c1ccc(NC(=O)NCn2c(=O)[nH]c3ccccc3c2=O)cc1 | 107%
44 | [2H]C([2H])([2H])Oc1ccc2ncc(C#Cc3cncc(C(=O)Nc4ccc(CN5CCN(C)CC5)c(C(F)(F)F)c4)c3)n2n1 | -34.6% (active)
45 | O=C1Nc2cc(Cl)ccc2/C1=C/c1ccc(OCc2ccc(Br)cc2F)cc1 | -53.8% (active)
46 | C[C@H]1[C@H](C)CC[C@]2(COC(=O)CCC(=O)NCC#CCN3CCNCC3)CC[C@]3(C)C(=CC[C@@H]4[C@@]5(C)CCCNC(C)(C)[C@@H]5CC[C@]43C)[C@H]12 | 66.1%
47 | COc1ccc2nc(Cl)c(-c3cc(-c4ccccc4)nc(N)n3)cc2c1 | 83.7%
48 | COc1ccc(CN2[C@H](C(=O)NCCCCCCC(=O)NO)Cc3c([nH]c4ccccc34)[C@H]2C2CC2)cc1 | 40.6%
49 | CN1CCN(c2ccc(Nc3nc(NCCCNC(=O)c4ccccc4)c4sccc4n3)cc2)CC1 | 77.9%
50 | C=C1CC[C@H](C(=C)C)[C@H]2C=C(C)C(=O)C3=C(C(=O)[C@@](C)(O)C3)[C@H]12 | -81.8% (active)
51 | COc1ccc(N(C)c2cc(C#N)nc3ccccc23)cc1N | 55%
52 | COc1ccc(C(C)=C(c2ccc(OCCCN(C)C)cc2)c2ccc(OCCCN(C)C)cc2)cc1 | -94.6% (active)
53 | CC1(c2ccccc2)NC(=O)N(CC(=O)Nc2ccc(C(=O)/C=C/c3ccc(Cl)cc3)cc2)C1=O (centres undefined) | 24.8%
54 | NC(=Nc1ccc(OCCCCCCCCn2ccnn2)cc1)c1ccccc1 | 57.1%
55 | COC[C@@H](CC(C)C)N=C1N/C(=C\c2ccc3ncsc3c2)C(=O)N1C | 29.3%
56 | O=C(CSc1ccc(-c2ccc(Cl)cc2)nn1)Nc1ccc(Cl)c(C(F)(F)F)c1 | 76.1%

Row | SMILES | growth
57 | Cc1ccc(NC(=O)NCn2c(=O)[nH]c3ccccc3c2=O)cc1 | 50.8%
58 | Cc1cc(C)cc(Oc2cccc(-c3c(C)nnn3C3CCN(CCN(C)C)CC3)n2)c1 | 38.9%
59 | CC(=O)NCC1=C(C)C=C2C(=O)[C@](C)(O)C3(CC3)C(C)=C21 | -53% (active)
60 | O=C(Nc1ccc(OCC(=O)c2ccccc2)cc1)Nc1ccc(Cl)c(C(F)(F)F)c1 | 22.9%
61 | CCOC(=O)c1c(CSc2ccccc2)n(C)c2cc(CN(C)C)c(O)c(CN(C)C)c12 | 36.5%
62 | Cc1ccc(-c2cc(-c3cc4ccccc4nc3Cl)[nH]c(=O)n2)cc1 | 48.1%
63 | COc1ccc([C@H]2C(C(=O)c3ccc(Cl)cc3)C3(N[C@@H]2c2ccccc2)C(=O)Nc2ccc(Br)cc23)cc1 (some centres undefined) | 17.2%
64 | O=C(CS(=O)(=O)c1oc(-c2ccc(Cl)cc2)nc1S(=O)(=O)c1ccc(Cl)cc1)N1CCOCC1 | -8.45% (active)
65 | COc1ccc(C=CC(=O)c2ccc(-n3c(C)nc4c(cnn4-c4ccccc4)c3=O)cc2)cc1 | 65.7%
66 | O=C1Nc2ccc(Cl)cc2/C1=C/c1cccc(OCc2ccccc2)c1 | 33.5%
67 | CN(C)c1ccc(/C=C/C(=O)c2ccc(NC(=O)CN3C(=O)NC(C)(c4ccccc4)C3=O)cc2)cc1 (centres undefined) | 55.4%
68 | COc1cccc(C(N)=Nc2ccc(OCCCCCCn3cncn3)cc2)c1 | 60.7%
69 | CN1CCN(Cc2ccc(C(=O)Nc3cccc(Nc4ccc5cc(O)ccc5n4)c3)cc2C(F)(F)F)CC1 | 6.75% (active)
70 | Nc1nnc(-c2c[nH]c3ccc(F)cc23)c(-c2c[nH]c3ncccc23)n1 | 81.4%
71 | C/C(=C\CC/C=C(\C)CC/C=C(\C)CC[C@@H](O)C(C)(C)O)CC/C=C(\C)CC[C@@H](O)C(C)(C)O | 42%
72 | Cc1ccc(-c2ccc(SCC(=O)Nc3ccc(Cl)c(C(F)(F)F)c3)nn2)cc1 | 62.4%
73 | CN1CCN(c2ccc(Nc3nc(NCCCNC(=O)c4ccc(F)cc4)c4sccc4n3)cc2)CC1 | 80.1%
74 | C#Cc1ccc(S(=O)(=O)Nc2cccc(-c3csc(NC(C)=O)n3)c2)cc1 | 59.7%
